{
  "source": "PubChem BioAssay (NCATS)",
  "note": "Values without a mark were called inactive. Active and inactive are the calls of the source. Calls follow the shape of the dose curve; as a rule, active = well fitted activation curve with a large enough effect; inconclusive = small, poorly fitted or top-dose-only effect; inactive = no such curve, though single readings can be large or run the other way. Potency is read from the fitted curve at half-maximal effect.",
  "data": [
    {"molecular_target": "Parathyroid hormone/parathyroid hormone-related peptide receptor (Homo sapiens) (UniProt Q03431)", "sequence (Q03431 whole entry, looked up)": "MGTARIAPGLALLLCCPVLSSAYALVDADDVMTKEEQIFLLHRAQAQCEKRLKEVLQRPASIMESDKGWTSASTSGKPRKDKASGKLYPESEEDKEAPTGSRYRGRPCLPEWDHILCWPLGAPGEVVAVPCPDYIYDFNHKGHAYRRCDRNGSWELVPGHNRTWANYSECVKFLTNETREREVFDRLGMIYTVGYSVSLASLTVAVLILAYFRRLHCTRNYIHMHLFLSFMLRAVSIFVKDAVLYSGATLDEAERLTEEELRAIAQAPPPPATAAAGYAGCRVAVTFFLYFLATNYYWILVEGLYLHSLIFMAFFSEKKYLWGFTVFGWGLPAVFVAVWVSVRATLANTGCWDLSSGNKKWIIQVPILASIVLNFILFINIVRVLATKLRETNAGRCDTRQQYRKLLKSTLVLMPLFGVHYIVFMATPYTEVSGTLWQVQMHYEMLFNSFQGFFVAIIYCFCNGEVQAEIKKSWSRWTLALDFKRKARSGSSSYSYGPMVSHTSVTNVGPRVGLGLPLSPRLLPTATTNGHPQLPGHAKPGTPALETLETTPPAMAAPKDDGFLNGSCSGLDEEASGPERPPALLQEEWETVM", "test": "qHTS for PTHR1 Agonists: Optimization Screen against the NCGC LOPAC library (AID 1347079); as to activation: 0% is about no effect", "settings": "HEK293 GP2 PTHR1 GloSensor cAMP luminescence, 1 h; series mostly up to 57.1 µM; activation: at the top concentration", "from_the_text": "The goal of the proposed studies is to discover new compounds that act as potent agonists on the parathyroid hormone receptor type-1 (PTHR1). The PTHR1 plays critical roles in maintaining blood calcium and phosphate levels, as well as in controlling bone remodeling. PTHR1 agonists could thus be useful for treating diseases such as hypoparathyroidism and osteoporosis. In the former disease, an agonist drug would help maintain normal blood calcium and phosphate levels under conditions of parathyroid hormone deficiency. In the latter disease, an agonist drug would stimulate new bone formation and thus reduce the risk of fracture, under conditions of bone fragility, as occurs in aging. We performed an optimization assay of the quantitative high-throughput screening (qHTS) for the parathyroid hormone receptor type-1 (PTHR1) against the NCGC LOPAC library collection of […] compounds using a unique HEK-293-derived cell line (GP2) that expresses the PTHR1 and a GloSensor cAMP reporter construct. Increase in signal (activation / agonist) is the desired outcome for compounds of interest. NIH Chemical Genomics Center [NCGC] NIH Molecular Libraries Probe Production Centers Network [MLPCN] MLPCN Grant: P01 DK011794 Assay Submitter (PI): Thomas Gardella PhD, Massachusetts General Hospital\nReagents / Controls: M-PTH (1-15) peptide hormone fragments was provided by the assay provider and was used as a control. Column 1 was treated with M-PTH titration (1:2 dilution) beginning with a final concentration of 10uM. Column 2 was treated with M-PTH final concentration of 10uM. Columns 3 and 4 were treated with DMSO only to assess background and noise signal. Assay Steps: Four microLiter of cells suspension was dispensed in a 1536-well assay plate at a final density of 3000 cells/well. The plates were incubated overnight, after which 4uL of 0.5mM of BloTium Luciferin plus 0.5mM IBMX was added. Next, the plate was incubated at 37C for 1hr before 23nL of compound (at various final concentrations from 40uM to 0.32uM) and control were added using a 1536-well array Kalypsys pin-tool. The treated plates were again incubated at 37C for another hour. Luminescence signal was obtained using the PerkinElmer ViewLux plate reader after 15min or room temperature incubation.", "units": {"activation": "%"}, "values": [
      {"smiles": "COc1ccc2c(c1)CCC1C2CC[C@@]2(C)C1CC[C@@H]2NCCCCCCN1C(=O)C=CC1=O", "note": "(stereo not given in full)", "activation": -52.6},
      {"smiles": "N=C(N)c1ccccc1", "activation": -29.7},
      {"smiles": "Brc1c(Br)c(Br)c2[nH]cnc2c1Br", "activation": 6.59},
      {"smiles": "NC(N)=NC(N)=Nc1ccccc1", "activation": -16.1},
      {"smiles": "Nc1ncnc2c1ncn2C1CCCO1", "note": "(stereo not given)", "activation": 43.4},
      {"smiles": "CN1CC(O)C(O)C(O)C1CO", "note": "(stereo not given)", "activation": -9.68},
      {"smiles": "N#Cc1cc2nc(O)c(O)nc2cc1[N+](=O)[O-]", "activation": 11.4},
      {"smiles": "N[C@H](C(=O)O)[C@H]1C[C@@H]1C(=O)O", "activation": -13.6},
      {"smiles": "COC(=O)C1=C(C)NC(C)=C([N+](=O)[O-])C1c1ccccc1C(F)(F)F", "note": "(stereo not given)", "activation": -20.1},
      {"smiles": "Cn1c(=O)c2c(nc(/C=C/c3cccc(Cl)c3)n2C)n(C)c1=O", "activation": 2.66},
      {"smiles": "c1ccc(C2CN3CCSC3=N2)cc1", "note": "(stereo not given)", "activation": 15.7},
      {"smiles": "CC1=C(/C=C/C(C)=C/C=C/C(C)=C\\C(=O)O)C(C)(C)CCC1", "activation": -5.71},
      {"smiles": "COc1ccc(-c2cc3ncc(C)n3c(Nc3ncccc3C(N)=O)n2)cc1OC", "activation": -6.5},
      {"smiles": "N[C@@H](Cc1c[nH]c2ccccc12)C(=O)O", "activation": -24.3},
      {"smiles": "C=CCN1CCc2cc(O)c(O)cc2C(c2ccccc2)C1", "note": "(stereo not given)", "activation": -30},
      {"smiles": "Nc1ncnc2c1nc(Sc1ccc(Cl)cc1)n2[C@H]1OC2COP(=O)(O)O[C@@H]2C1O", "note": "(stereo not given in full)", "activation": 11.6},
      {"smiles": "O=C(O)[C@H]1NCCC[C@H]1C(=O)O", "activation": 38},
      {"smiles": "CC(=O)N[C@@H](Cc1c[nH]c2ccccc12)C(=O)OCc1cc(C(F)(F)F)cc(C(F)(F)F)c1", "activation": -26.5},
      {"smiles": "C=CC1(C)CC(=O)C2(O)C(C)(O1)C(OC(C)=O)C(O)C1C(C)(C)CCC(O)C12C", "note": "(stereo not given)", "Potency": "21.2 µM (active)"},
      {"smiles": "NCCNS(=O)(=O)c1cccc2c(Cl)cccc12", "activation": -14.7},
      {"smiles": "O=C(O)/C=C/c1cnc[nH]1", "activation": -25.9},
      {"smiles": "CSC(N)=NCCC[C@H](N)C(=O)O", "activation": -21.1},
      {"smiles": "N[C@@H](Cc1ccc(O)c(I)c1)C(=O)O", "activation": -11.8},
      {"smiles": "CCCCCCCCCCCCCCCCCCOC[C@H](COP(=O)([O-])OCC[N+](C)(C)C)OC", "activation": 16.5},
      {"smiles": "N[C@@H](CCC(=O)N[C@H](CSN=O)C(=O)NCC(=O)O)C(=O)O", "activation": -10.8},
      {"smiles": "CO/N=C(\\C(=O)N[C@@H]1C(=O)N2C(C(=O)O)=C(CSc3nc(=O)c(O)nn3C)CSC12)c1csc(N)n1", "note": "(stereo not given in full)", "activation": -35.6},
      {"smiles": "[N-]=[N+]=Nc1ccc(C(=O)CSC[C@H](NC(=O)CC[C@H](N)C(=O)O)C(=O)NCC(=O)O)cc1", "activation": -5.1},
      {"smiles": "N#CC(C#N)=C(N)/C(C#N)=C/c1ccc(O)cc1", "activation": -0.654},
      {"smiles": "Cn1cc(C(F)(F)F)nc1-c1ccc(OCC(O)CNCCOc2ccc(O)c(C(N)=O)c2)cc1", "note": "(stereo not given)", "activation": -33},
      {"smiles": "O=C(OCCN1CCOCC1)C1(c2ccccc2)CCCCC1", "activation": -14.4},
      {"smiles": "CC(=O)O[C@H]1CC2(C)[C@@H](C[C@@H](O)[C@H]3[C@@]4(C)CC[C@@H](O)[C@@H](C)[C@@H]4CC[C@@]32C)C1=C(CCC=C(C)C)C(=O)O", "note": "(stereo not given in full)", "activation": 7.76},
      {"smiles": "O=C(O)/C(=C/c1c(C(=O)O)[nH]c2cc(Cl)cc(Cl)c12)c1ccccc1", "activation": 23.4},
      {"smiles": "C=C1C[C@@]23CC[C@H]4[C@@](C)(CCC[C@@]4(C)C(=O)OC4OC(CO)C(O)C(O)C4O)[C@@H]2CC[C@]1(OC1OC(CO)C(O)C(O)C1OC1OC(CO)C(O)C(O)C1O)C3", "note": "(stereo not given in full)", "activation": -27.8},
      {"smiles": "CCCc1c(-c2ccc(O)cc2)nn(-c2ccc(O)cc2)c1-c1ccc(O)cc1", "activation": -13.3},
      {"smiles": "CCCCOC(=O)NS(=O)(=O)c1sc(CC(C)C)cc1-c1ccc(Cn2c(CC)nc3c(C)cc(C)nc32)cc1", "activation": -7.59},
      {"smiles": "C[C@](Cc1ccc(O)c(O)c1)(NN)C(=O)O", "activation": -46.3},
      {"smiles": "O=C1C2C=CC=CC2=NC(=S)N1CCN1CCC(=C(c2ccc(F)cc2)c2ccc(F)cc2)CC1", "note": "(stereo not given)", "activation": 29.5},
      {"smiles": "O=c1[nH]c2cc(Cl)ccc2c(O)c1-c1ccc(Oc2ccccc2)cc1", "activation": 13.2},
      {"smiles": "NOCC(=O)O", "activation": 37.4},
      {"smiles": "CCCCCCC(=O)OC1CC(C)(C)NC(C)(C)C1", "activation": 21.2}
    ]}
  ]
}
